TTR transcr act – activators of transthyretin transcription; AID 1117267; SH-SY5Y TTR promoter Gaussia luciferase, luminescence; 100% = recombinant luciferase protein wells; 92,000 tested, 1.3% active; activation, % at 16.7 µM;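 active = activation above the mean of all tested compounds plus 3 SD, cut at about 9.5% in these data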;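 note: cells exposed to compounds for one day before reading; 0% = median of all test compound wells on the plate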
HuH7 TTR inh – counter-screen for TTR activators: TTR transcription inhibitors in HuH7 cells. HuH7 TTR promoter-Gaussia luciferase reporter, luminescence. inhibition, % at 16.7 µM. shares compounds with TTR transcr act. 1,100 tested, 4% active;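 active = average inhibition above the solvent-only control wells' mean plus 3 SD, cut at about 15% in these data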;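 note: 0% = cells with DMSO only and 100% = cells with inhibitor control FD; inhibitors lower well luminescence so higher value means more inhibition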
TTR act confirm – human TTR transcription activation, confirmation. SHSY5Y TTR promoter Gaussia luciferase, luminescence; 100% = purified Lucia enzyme wells, no cells. activation, % at 16.7 µM. 1,100 tested, under 10 active. shares compounds with TTR transcr act;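 active = mean activation above a set limit taken from the earlier primary screen, cut at about 11% in these data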;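 note: 0% = DMSO-treated cells and 100% = recombinant Lucia luciferase without cells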
Active calls of the source: *. Many of the other results were omitted from the sample, so hits are more common in it than they were.

SMILES	TTR transcr act	others
CS(=O)(=O)N1CCC(C(=O)Nc2cccc(C(F)(F)F)c2)CC1	0
Cc1ccccc1OCC(=O)OCC(=O)N1CCc2ccccc21	-2
CCOC(=O)Cc1csc(NC(=O)COc2cccc(C)c2)n1	0
CCOC(=O)[C@@]12CCC3=C1N(CCC3)C(=O)[C@H](CC(=O)N1CCC(c3ccccc3)CC1)C2	2
CCOCCCNC(=O)CCNC(=O)c1cc(OC)c(OC)c(OC)c1	-1
CCCC[C@H](C(=O)N(C)c1ccccc1)[C@@H](O)c1ccc(C(C)=O)cc1	2
COC[C@H]1CCCN1c1ccc2c(c1)O[C@@H]1CCN(C1)S2(=O)=O	1
COC(=O)[C@]12CCCCC=C1N(Cc1ccc(OC)cc1)C(=O)[C@@H]2CC(=O)N1CCN(C(=O)c2ccco2)CC1	3
Cc1ccc(F)cc1C(=O)N1CCCC(c2cc(C(=O)Nc3ccccc3)no2)C1 (stereo not drawn)	-4
Cc1nn(Cc2ccccc2)c(Cl)c1C(=O)NCCc1ccc(Cl)cc1	-1
Cc1ccc2cccc(S(=O)(=O)Nc3ccc4c(c3)OCO4)c2n1	14*	HuH7 TTR inh=-19;TTR act confirm=2
C[C@@H]1CN([C@@H](C)CO)C(=O)CCCn2cc(nn2)CO[C@H]1CN(C)C(=O)Nc1ccc(F)cc1	2
C#CCOCCOCCOCCNc1nc(N2CCN(C(=O)[C@H](CO)n3cc([C@@H](N)C(C)C)nn3)CC2)nc(N2CCN(C(=O)[C@H](CCCCN)n3cc([C@@H](N)[C@H](C)CC)nn3)CC2)n1	19*	HuH7 TTR inh=-4;TTR act confirm=1
O=C1CCC[C@H]2C[C@H](NCc3ccc(F)cc3)CC[C@]23CCCN13	4
O=C1C(=O)N(Cc2ccc(-c3ccccc3)cc2)c2ccc(OC(F)(F)F)cc21	-3
CC(=O)c1ccccc1C(=O)N1CCCC(CCC(=O)N2CCN(c3ccccn3)CC2)C1 (stereo not drawn)	-1
CSc1ccccc1NC(=O)COC(=O)CCC(=O)c1ccc(F)cc1	-1
Cc1ccccc1OCCn1c(C)nc2ccccc21	-2
CC1=C(C(=O)OCc2ccccc2)C(c2ccccc2Cl)NC(=O)N1C (stereo not drawn)	2
O=C(NC1CCCCN(Cc2ccc(Cl)cc2)C1=O)c1cc(-c2ccccc2)no1 (stereo not drawn)	-1
C[C@H]1C2CC(OC(=O)NCc3ccccc3)C(C2)[C@H]2CCCCN21 (stereo partly drawn)	1
O=C(NC12CC3CC(CC(C3)C1)C2)c1ccco1	-1
Cc1cc(C)c(OCC(=O)Nc2ccccc2N2CCOCC2)c(C)c1	-2
C[C@H]1CCCN1c1ccc2c(c1)O[C@@H]1CCN(C1)S2(=O)=O	3
CN(C)c1ccc(CC(=O)N2CCCC(c3cc(C(=O)Nc4ccccc4)no3)C2)cc1 (stereo not drawn)	0
SMILES	TTR transcr act	others
CCn1c(COc2ccc3c(c2)OCO3)nnc1SCC(=O)O	13*	HuH7 TTR inh=-5;TTR act confirm=0
N=c1c2c(ccn1CCCc1ccccc1)Oc1ccc3ccccc3c1C2c1ccccc1 (stereo not drawn)	-2
c1ccc2cc3[nH]c(CNc4nc(N5CCOCC5)nc5c4ncn5-c4ccsc4)nc3cc2c1	8
COc1ccc(/C=N/NC(=O)c2cc(C34CC5CC(CC(C5)C3)C4)[nH]n2)cc1OC	5
CC(=O)c1ccc(NC(=O)CSCC(=O)Nc2ccc3ccccc3c2)cc1	11*	HuH7 TTR inh=-26;TTR act confirm=4
O=C(NCc1nc2ccccc2[nH]1)C1=C[C@H](C2CCCCC2)C[C@H](OCCCCO)O1	3
CCC[C@H]1[C@@H](OC(=O)NCc2ccccc2)CC[C@@]23CCCN2C(=O)CCC[C@@H]13	3
Cc1cccc(-n2c(SCC(=O)N3CCN(c4ccccn4)CC3)nnc2N2CCOCC2)c1	0
CCCOc1ccc(N2C(=O)CC(NCC(=O)OCC)C2=O)cc1 (stereo not drawn)	10.0*	HuH7 TTR inh=-13;TTR act confirm=0
COC(=O)[C@]12C[C@H](CC(=O)NCc3cccc4ccccc34)C(=O)N(Cc3ccc(Cl)cc3Cl)C1=C[C@H](C(C)C)O[C@@H]2C1CC1	1
Cc1ccccc1CC(=O)N1CCCC(CCC(=O)N2CCN(c3ccccn3)CC2)C1 (stereo not drawn)	11*	HuH7 TTR inh=-1;TTR act confirm=0
COc1ccc(CCNC(=O)c2c(N)[nH]c(C(=O)c3ccccc3)c2-c2ccc(N(C)C)cc2)cc1	-2
Nc1nc(Nc2cccc(F)c2)nc(N2CCOCC2)c1[N+](=O)[O-]	12*	HuH7 TTR inh=-9;TTR act confirm=-1
CC1SC(c2ccccc2Cl)NC1=O (stereo not drawn)	11*	HuH7 TTR inh=-4;TTR act confirm=0
Cc1ccc(CN2CCCCC(NC(=O)c3ccc(F)c(F)c3)C2=O)cc1 (stereo not drawn)	-2
CN(CCCn1ccc(N)nc1=O)Cc1ccco1	17*	HuH7 TTR inh=-9;TTR act confirm=0
COc1ccccc1NC(=O)c1cc(-c2ccc(OC)c(OC)c2)nc2ccccc12	-2
COC(=O)c1ccc(-c2nc(-c3ccc(Br)o3)no2)cc1	-2
O=C(Nc1ccc(N2C(=O)CC3(CCCCC3)C2=O)c(Cl)c1)c1ccccn1	-1
CCOC(=O)[C@@]12CCC3=C1N(CCC3)C(=O)[C@H](CC(=O)NCCCCc1ccccc1)C2	-1
O=C(NCC1CC1)c1ccc(Nc2nc3ccc(Br)cc3[nH]2)cc1	34*	HuH7 TTR inh=1;TTR act confirm=-1
Cc1nn(-c2ccccc2)c(Cl)c1C(=O)NCC(C)C	8
COc1ccc(C2CC3CN(C4CCCCC4)C(=O)C3N2C)cc1 (stereo not drawn)	-1
COc1cc(C(=O)N2C[C@H]3CC[C@H]2C3)ccc1OC1CCN(C(C)=O)CC1	0
O=C(Nc1cccc(C(F)(F)F)c1)OC1CC2CC1[C@H]1CCCCN1[C@H]2Cc1ccccc1 (stereo partly drawn)	4
SMILES	TTR transcr act	others
O=C1Oc2ccccc2C2(O)C3CCCCCC3C12 (stereo not drawn)	13*	HuH7 TTR inh=-11;TTR act confirm=0
COc1cccc(N(C)C(=O)[C@@H](C)[C@@H](O)c2ccc(C(C)=O)cc2)c1	1
CN1CCc2c(sc3nc(SCC(=O)N4CCCCC4)n(-c4ccccc4)c(=O)c23)C1	8
COCc1cc(C)nc2sc(C(=O)Nc3ccccc3C)c(N)c12	2
Cc1ccccc1CCN(CC(=O)NCc1ccc(F)cc1)C(=O)c1csnn1	0
CCCCOCCCNC(=O)C[C@@H]1C[C@]2(C(=O)OCC)CCC3=C2N(CCC3)C1=O	0
COCCn1c(SCC(=O)Nc2cccc(S(N)(=O)=O)c2)nc2ccccc21	4
CCC(C)(C)NC(=O)C(c1ccccc1F)N(Cc1ccco1)C(=O)Cn1nnc2ccccc21 (stereo not drawn)	6
CN(C)c1ccc(C(=O)OCC(=O)N2CCCCCC2)cc1	-2
COC(=O)c1ccc(Cn2ccc3ccc(-c4ccc5ccn(Cc6ccc(OC)cc6)c5c4)cc32)cc1	-2
CCN1CCN(c2nc3ccccc3nc2NS(=O)(=O)c2ccc(NC(C)=O)cc2)CC1	12*	HuH7 TTR inh=-9;TTR act confirm=0
OCC1OC(n2nnc3ccccc32)C(O)C(O)C1O (stereo not drawn)	0
CSc1nnnn1-c1ccc(C)c(Cl)c1	0
Cn1c(CNc2ccccc2F)nc2ccccc21	1
Cc1cc(C)n(-c2nc3ccccc3c(=O)n2OCCOc2ccccc2)n1	32*	HuH7 TTR inh=-10;TTR act confirm=-1
O=C(NCCc1ccccc1)C1CCN(S(=O)(=O)c2cccc3nonc23)CC1	-3

Screens as filed in PubChem.
